“And” between values parts separate entries of the source, which are not always exact repeats. Equal entries are not always repeated. In all, about 16,000 compounds went through this assay and about 5,100 (32%) were called active. About 25% were inconclusive and are not listed. Calls come from the whole dose curve; as a rule, active = well fitted curve in the direction sought with a large enough effect; inconclusive = small, poorly fitted or top-dose-only effect, or effect the other way; inactive = no such curve, though single readings can be large or run the other way. Some of the results follow.
biological target: Cytochrome P450 3A4 (Homo sapiens) (UniProt P08684); assay: Cytochrome panel assay with activity outcomes; conditions: recombinant CYP, pro-luciferin dealkylation, luminescence, p450-cyp3a4; series mostly up to 57.1 µM
Sequence (P08684 whole entry, looked up): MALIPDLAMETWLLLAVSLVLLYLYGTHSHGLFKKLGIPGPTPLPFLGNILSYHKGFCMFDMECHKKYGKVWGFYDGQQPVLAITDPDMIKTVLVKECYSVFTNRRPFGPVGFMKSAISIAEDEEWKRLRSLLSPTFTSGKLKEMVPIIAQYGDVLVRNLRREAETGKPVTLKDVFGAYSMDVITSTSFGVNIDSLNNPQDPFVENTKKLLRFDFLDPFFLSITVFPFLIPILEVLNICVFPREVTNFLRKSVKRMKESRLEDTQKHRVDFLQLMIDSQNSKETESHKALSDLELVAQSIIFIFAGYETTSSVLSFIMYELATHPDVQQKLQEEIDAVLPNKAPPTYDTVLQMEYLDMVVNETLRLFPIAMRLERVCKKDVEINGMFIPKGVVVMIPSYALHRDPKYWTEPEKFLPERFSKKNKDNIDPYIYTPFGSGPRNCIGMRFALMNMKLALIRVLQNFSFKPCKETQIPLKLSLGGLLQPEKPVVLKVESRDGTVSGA
% is set by controls: 0 for no effect and ±100 for the full control effect.

Row | Structure (SMILES) | activity, negative = inhibition | AC50
1 | COc1cccc(OCC(=O)NN=C2c3ccccc3-c3ccccc32)c1 | – | 6.31 µM (active)
2 | c1ccc2c(CC3=NCCN3)cccc2c1 | – | inactive
3 | C[n+]1ccccc1/C=N\O | – | inactive
4 | C[C@]1(OC(=O)/C=C\c2ccccc2)C[C@@H](O)[C@@]2(O)C=CO[C@@H](O[C@H]3O[C@@H](CO)[C@@H](O)[C@@H](O)[C@@H]3O)[C@H]21 | – | inactive
5 | N#C/C(=C\c1ccc(O)c(O)c1)C(=O)Nc1ccccc1 | – | 15.8 µM (active)
6 | CO[C@H]1COC(=O)[C@@H](CCSC)NC(=O)C/C=C\[C@@H](C)[C@H](OC)COC(=O)[C@@H](OCc2ccccc2)/C=C\[C@@H]1C | -27.8% [at 11.4 µM] (inactive) | –
7 | O=C(O)/C=C(/C(=O)O)[C@]12CCN3CC4=CCO[C@@H]5CC(=O)N[C@@H]1[C@H]5[C@H]4C[C@H]32 | 2.64% [at 11.4 µM] (inactive) | –
8 | COc1c(O)cc2c(c1O)[C@@H]1O[C@@H](CO)[C@@H](O)[C@@H](O)[C@@H]1OC2=O | -6.12% [at 25.6 µM] (inactive) | –
9 | COc1cccc([C@H]2Oc3ccc(OC)cc3/C(=N\O[C@@H](C)c3cn([C@H](CO)Cc4ccccc4)nn3)[C@@H]2O)c1 | – | 3.16 µM (active) and 3.98 µM (active)
10 | Cc1ccc(-c2ccc(CCC(=O)O)n2CC2CCCO2)cc1 (stereo not given) | 18.1% [at 2.29 µM] (inactive) | –
11 | Nc1ncnc2c1ncn2C[C@@H](O)C(=O)O | 1.58% [at 11.4 µM] (inactive) | –
12 | CCOc1cc(CN2CCN(c3ccc(C(C)=O)cc3)CC2)ccc1OC | – | inactive
13 | COc1cc(CNCCN2CCOCC2)ccc1OCc1ccccc1Cl | – | 15.8 µM (active)
14 | COc1ccc(NC(=O)CCSc2cc(C)c3ccccc3n2)cc1 | – | 3.98 µM (active)
15 | COc1cc(CNC(=O)CCCC/C=C\C(C)C)ccc1O | – | 3.98 µM (active) and 7.94 µM (active)
16 | CC(=O)N(C[C@@H](C)C(=O)O)c1c(I)cc(I)c(N)c1I | – | inactive
17 | NC1(C(=O)O)CC(C(=O)O)C1 (stereo not given) | – | inactive
18 | CCn1c(C)cc(/C=C2\NC(=O)N(Cc3ccc(Cl)cc3)C2=O)c1C | – | 1.58 µM (active)
19 | O=C(c1ccc(C(F)(F)F)cc1)c1c[nH]c(C(=O)NCCCn2ccnc2)c1 | – | 1 µM (active)
20 | CC[C@H](NC(C)C)[C@H](O)c1ccc(O)c2[nH]c(=O)ccc12 | – | inactive
21 | CN1[C@@H]2CC[C@H]1CC(OC(c1ccccc1)c1ccccc1)C2 (stereo not given in full) | – | inactive
22 | COc1ccc(NC(=O)CSc2ccc3c4c(cccc24)C(=O)c2ccccc2-3)cc1 | – | 1 µM (active)
23 | CC(C)C(=O)C(C)(C)CCc1ccccn1 | -11% [at 11.4 µM] (inactive) | –
24 | O=C1CC(c2cccs2)c2cc3c(cc2N1)OCO3 (stereo not given) | – | 7.08 µM (active)
25 | CN[C@H]1[C@@H](O[C@@H]2[C@H](O[C@@H]3[C@@H](O)[C@@H](O)[C@@H](N=C(N)N)[C@@H](O)[C@@H]3N=C(N)N)O[C@H](C)[C@@]2(O)C=O)O[C@@H](CO)[C@@H](O)[C@H]1O | -11.4% [at 25.6 µM] (inactive) | –
26 | COc1cc(Cl)c(CC(=O)c2c[nH]c3ccccc23)cc1OC | – | 2.51 µM (active)
27 | CC(=O)OC[C@@H]1O[C@H](C/C=N\OC[C@@H](O)[C@H]2O[C@H]3OC(C)(C)O[C@H]3[C@@H]2O)C=C[C@@H]1OC(C)=O | -11.1% [at 11.4 µM] (inactive) | –

Row | Structure (SMILES) | activity, negative = inhibition | AC50
28 | N#CC(=C1CCCC1)c1nc(-c2ccccc2)cs1 | – | 15.8 µM (active)
29 | Cn1cccc1C(=O)N1CCC2(CC1)CCN(c1ccccn1)CC2 | – | inactive
30 | COc1cc(S(C)=O)ccc1-c1nc2ncccc2[nH]1 (stereo not given) | -7.54% [at 25.6 µM] (inactive) | –
31 | Nc1ccc(N=Nc2ccc(-c3ccc(O)cc3)cc2)c2ccc(S(=O)(=O)O)cc12 | -11.1% [at 11.4 µM] (inactive) | –
32 | Cc1cccc(CNc2ncncc2-c2ccccc2Cl)c1 | – | 0.2 µM (active)
33 | COc1cc(/C=C(\C#N)c2nc3c(s2)CC(C)CC3)ccc1O (stereo not given) | – | 25.1 µM (active)
34 | CN(C)CN1C(=O)S/C(=C2/C(=O)N(CN(C)C)c3ccccc32)C1=O | 4.92% [at 11.4 µM] (inactive) | –
35 | CC(=O)CSc1nnc(Cc2ccc([N+](=O)[O-])cc2)o1 | 7.56% [at 2.29 µM] (inactive) | –
36 | CCn1c2ccc(Cl)cc2c2nc3ccccc3nc21 | – | 15.8 µM (active)
37 | O=C(Cn1c(SCC(=O)N2CCc3ccccc3C2)nc2ccccc21)NC1CCCC1 | – | 3.55 µM (active)
38 | CN1CCN(c2ncc3nc(-c4ccccc4)c(=O)n(C)c3n2)CC1 | – | inactive
39 | C[C@@H](C(=O)NCCc1c[nH]c2ccccc12)[C@@H]1C[C@@]1(C)[C@@H](NC(=O)OCc1ccccc1)c1ccccc1 | – | 3.16 µM (active)
40 | CCN1CCN(C(=O)CCc2nc3ccccc3c(=O)[nH]2)CC1 | – | inactive
41 | COc1ccc(CN(C(=O)Cc2cccs2)C(C(=O)NC2CCCC2)c2ccncc2)cc1 (stereo not given) | – | 1 µM (active)
42 | c1ncc(-c2ccc3c(c2)OCO3)c(NCCc2cnc[nH]2)n1 | – | 0.794 µM (active)
43 | Cn1nnnc1SCc1ccccc1[N+](=O)[O-] | 3.46% [at 2.29 µM] (inactive) | –
44 | CCCS(=O)(=O)N1CCCC(C(=O)NCCCN2CCN(c3ccccc3F)CC2)C1 (stereo not given) | – | inactive
45 | CC1=CC(=O)CC(C)(C)[C@]1(O)/C=C\C(C)=C\C(=O)O | -1.41% [at 11.4 µM] (inactive) | –
46 | c1ccc(Nc2nc(-c3ccc4c(c3)OCO4)nc3ccccc23)cc1 | – | 5.01 µM (active)
47 | CCOc1ccc(NC(=O)Cn2nnc(C(=O)NCc3ccccc3OC)c2N)cc1 | – | 11.2 µM (active)
48 | CC(C)(C)c1ccc(OCC(=O)NNC(=O)Cc2cccs2)cc1 | – | 3.98 µM (active)
49 | CCOC(=O)N/N=C/c1ccccc1F | – | inactive
50 | COc1ccc2c(c1)CCCC21NC(=O)N(CC(N)=O)C1=O (stereo not given) | – | inactive
51 | CO[C@H]1COC(=O)CCC[C@H](C)[C@H](OC)COC(=O)C/C=C\[C@@H]1C | -29.6% [at 11.4 µM] (inactive) | –
52 | N#CC(c1ccc(Cl)cc1)c1nc2ccccc2nc1C(F)(F)F (stereo not given) | 15.3% [at 2.29 µM] (inactive) | –
53 | CC(C)=C[C@H]1[C@@H](C(=O)Oc2ccccc2C(C)C)C1(C)C | -13.1% [at 11.4 µM] (inactive) | –
54 | COc1ccc(-n2c(=O)[nH]cc(C(=O)Nc3ccc4c(c3)OCCO4)c2=O)cc1 | – | 14.1 µM (active)

Row | Structure (SMILES) | activity, negative = inhibition | AC50
55 | Cc1nc2sc(C#N)c(N)c2c2c1CCCC2 | – | 14.1 µM (active)
56 | Cc1nc2cnc(N(C)C)nc2n(Cc2ccc(F)cc2)c1=O | – | 0.0251 µM (active)
57 | C[C@H]1[C@H](C)OC(=O)C[C@H](O)C[C@H](O)C[C@H](O)CC[C@H](O)[C@H](O)CC(=O)C[C@H](O)[C@H](C(=O)O)[C@H](O)C[C@H](O[C@@H]2O[C@@H](C)[C@H](O)[C@@H](N)[C@@H]2O)C=CC=CC=CC=CCCC=CC=C[C@@](C)(O)[C@H]1O | 7.28% [at 11.4 µM] (inactive) | –
58 | CC1(C)CO[C@H](CC(=O)O)CN1 | – | inactive
59 | Cc1ccc(-c2ncccc2OC(=O)C23CC4CC(CC(C4)C2)C3)cc1 | -12.5% [at 2.29 µM] (inactive) | –
60 | CC(C)(C)NC[C@@H](O)COc1ccccc1C1CCCC1 | -7.01% [at 25.6 µM] (inactive) | –
61 | CC1(C)[C@@H]2CC[C@]1(C)[C@@H](OC(=O)CSC#N)C2 | -20.6% [at 11.4 µM] (inactive) | –
62 | O=C(O)c1ccc2c(c1)C(=O)N(C(Cc1ccc(O)cc1)C(=O)O)C2=O (stereo not given) | – | inactive
63 | CC(C)c1ccc(CNc2cc(N3CCCC3)ccc2[N+](=O)[O-])cc1 | -8.24% [at 2.29 µM] (inactive) | –
64 | CCN1C(=O)[C@@H]2[C@H]3C(=CC[C@@H]2C1=O)C1(OCCCO1)[C@H]1O[C@@H]1[C@H]3O | -21.4% [at 11.4 µM] (inactive) | –
65 | CS(=O)(=O)Nc1cccc(-c2ccc3ncnc(N4CCNCC4)c3c2)c1 | – | 15.8 µM (active)
66 | Cc1cccc(NC(=O)CSc2nc3ccccc3c3nc(CCc4c(C)n[nH]c4C)nn23)c1 | – | 3.55 µM (active)
67 | N#C/C(=C\c1ccccc1)c1nc2ncccc2[nH]1 | -24% [at 2.29 µM] (inactive) | –
68 | CCOc1ccc(OCC)c(NC(=O)C2CCCN(S(=O)(=O)c3cccs3)C2)c1 (stereo not given) | – | 5.62 µM (active)
69 | Cc1cc(=O)[nH]c(-n2[nH]c(C)cc2=O)n1 | – | inactive
70 | C[C@@H](N1CCOCC1)[C@@](O)(c1ccccc1)c1ccccn1 | -13% [at 11.4 µM] (inactive) | –
71 | CCN(CC)CCNC(=O)C(C)c1nn(C)c(=O)c2ccccc12 (stereo not given) | -0.681% [at 2.29 µM] (inactive) | –
72 | COc1cccc(-c2cncnc2NCc2ccccc2OC)c1 | – | 0.501 µM (active)
73 | Cc1cc2ccccc2n1CCNC(=O)C1CCCC1 | – | 4.47 µM (active)
74 | COc1cc(C2C(=O)N(C3CCCC3)CC(=O)N2Cc2ccco2)ccc1OC(C)C (stereo not given) | – | 8.91 µM (active)
75 | Cc1cc(C)c(NC(=O)CSc2nnc(Cc3cccn3C)n2-c2ccc(F)cc2)c(C)c1 | – | 1.58 µM (active)
76 | COCCNc1ncnc2ccc(-c3cccc(OC)c3)cc12 | – | 12.6 µM (active)
77 | c1cn(-c2ncnc3ccc(-c4ccoc4)cc23)cn1 | – | 0.631 µM (active)
78 | CCN(CC(=O)Nc1ccc2c(c1)OCCO2)C(=O)c1cccc(S(=O)(=O)N2CCOCC2)c1 | -20.1% [at 11.4 µM] (inactive) | –
79 | Cc1ccccc1OCCNC(=O)c1ccccc1Sc1ccccc1C#N | – | 14.1 µM (active)
80 | COc1ccc(C=NC(CO)C(O)c2ccc([N+](=O)[O-])cc2)cc1 (stereo not given) | – | 10 µM (active)
